VHR inh color = VHR1 (DUSP3) phosphatase inhibition; AID 1992; 50,000 compounds, 0.7% hits; inhibition, % at 20 µM; P51452; recombinant VHR phosphatase, colorimetric substrate read-out; in the data active = inhibition above about 60%
Target sequence (P51452 whole entry, looked up): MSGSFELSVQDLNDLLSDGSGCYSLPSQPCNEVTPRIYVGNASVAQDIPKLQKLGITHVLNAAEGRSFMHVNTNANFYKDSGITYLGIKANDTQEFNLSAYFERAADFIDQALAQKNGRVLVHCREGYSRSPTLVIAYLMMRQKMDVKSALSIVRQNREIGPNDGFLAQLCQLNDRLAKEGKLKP
An asterisk follows results filed as active. Many of the other results were omitted from the sample, so hits are more common in it than they were.

SMILES | VHR inh color
Cc1ccc(S(=O)(=O)O/N=C2\CCCc3nonc32)cc1 | 8
O=C(/C=C/c1ccc(-c2ccccc2[N+](=O)[O-])o1)NCc1ccccc1 | 2
Nc1nc(Oc2ccc(F)cc2)c(I)c(=O)[nH]1 | -3
S=C(Nc1ccccc1)Nc1ccc(Oc2ccc(NC(=S)Nc3ccccc3)cc2)cc1 | -20
CCOc1cc(C2Nc3cc(C)c(C)cc3NC3=C2C(=O)CC(C)(C)C3)cc([N+](=O)[O-])c1O (stereo unspecified) | 118*
COc1ccc(-c2nc3sc4c(c3c(=O)[nH]2)CCCC4)cc1C | 61*
O=C(Nc1ccc(Br)cc1)C1C2C3CCC(C3)C12 (stereo unspecified) | -9
COc1ccc2c(c1)OCC/C2=N/OC(=O)c1ccc(Cl)cc1 | -7
CCOC(=O)c1c(N)sc2c1CCN(Cc1ccccc1)C2 | 96*
Cc1cccc(/C(N)=N/OC(=O)COc2ccc(Br)cc2)c1 | -13
COc1ccccc1N=Cc1c(O)n(-c2ccccc2F)c(=O)[nH]c1=O | -13
O=C(O)/C=C\C(=O)Nc1cccc(-c2cn3ccccc3n2)c1 | -11
COc1cc(/C=C2/C(=O)NC(=O)N(c3ccc(C(C)C)cc3)C2=O)cc(OC)c1O | 27
COc1ccc(/C=C2\SC(=S)N(CCC(N)=O)C2=O)cc1 | -8
CCCOc1ccc(N2C(=O)C3C4C=CC(C4=C(C)C)C3C2=O)cc1 (stereo unspecified) | -20
CC1CCN(c2ccc(C=C3C(=O)c4ccccc4C3=O)cc2[N+](=O)[O-])CC1 | -34
COc1ccc(NC(=O)COc2cc(C)c(Cl)c(C)c2)cc1OC | -15
COc1ccccc1NC(=O)CSc1nnc(NC(=O)CSc2nnc3n(N)cnn23)s1 | -5
COc1ccc(-n2c(=O)c3c4c(sc3n3c(SCC(N)=O)nnc23)COC(C)(C)C4)cc1 | 9
Cc1cccc(N2C(=O)NC(=O)/C(=C/c3ccc(N(C)C)c(Br)c3)C2=O)c1 | -8
Cc1ccc(/C=C2\SC(=S)N(CC(=O)O)C2=O)o1 | 27
O=c1oc(/C=C/c2ccc([N+](=O)[O-])cc2)nc2ccc(Cl)cc12 | -5
CCOC(=O)C1=NNC2C(=O)N(c3ccc(Cl)cc3Cl)C(=O)C12 (stereo unspecified) | 116*
Cc1ccsc1/C=C(\C#N)c1nc(-c2cc3cc(Br)ccc3oc2=O)cs1 | -3
CC1=C(C(=O)OCc2ccccc2)C(c2ccccc2[N+](=O)[O-])CC(=O)N1 (stereo unspecified) | 97*
SMILES | VHR inh color
COc1ccc(S(=O)(=O)N2CCN(C(=O)c3ccccc3F)CC2)cc1 | 6
COc1ccccc1NC(=O)C1C2C3CCC(C3)C12 (stereo unspecified) | -23
Cc1ccc(N2NC(=O)/C(=C\c3cccc([N+](=O)[O-])c3)C2=O)cc1 | 22
COc1cccc(NC(=O)C2C3CCC4C(CCC32)C4(Cl)Cl)c1 (stereo unspecified) | 2
COC(=O)C(NC(=O)C(C)(C)C)C12CC3CC(CC(C3)C1)C2 (stereo unspecified) | 8
O=C1NC(=S)N(c2cccc(Br)c2)C(=O)/C1=C/c1ccco1 | 89*
CC(=O)c1ccc(N2C(=O)C3C4C=CC(CC4)C3C2=O)cc1 (stereo unspecified) | -20
O=C(O)C(Cc1ccccc1)N1C(=O)/C(=C/c2ccc(Cl)cc2Cl)SC1=S (stereo unspecified) | 83*
COC(=O)c1c(N)sc2c1CCCC2 | 19
O=C(Nc1ccccn1)c1ccc(S(=O)(=O)c2ccccc2)cc1 | -11
COc1ccc(CNC(=O)c2ccc(C)c([N+](=O)[O-])c2)cc1 | -27
CC1=NN(c2ccccc2)C(=O)/C1=C\c1ccc(N2CCOCC2)c([N+](=O)[O-])c1 | 16
CCOc1ccc(C(=O)Nc2ccc(N3CCOCC3)c(Cl)c2)cc1Cl | -11
Cc1c(NC(=O)/C=C/c2cccc3ccccc23)c(=O)n(-c2ccccc2)n1C | -13
O=C(Nc1cccc2ccccc12)C1C2C3CCC(C3)C12 (stereo unspecified) | 79*
O=Cc1ccc(Oc2ncnc3ccccc23)cc1 | 97*
COc1ccc(-c2nc3cc(N)ccc3o2)cc1OC | -1
COc1ccc(-c2csc(-c3nc(-c4ccc(OC)c(OC)c4)cs3)n2)cc1OC | -5
O=C(Cn1cc(/C=C2\NC(=O)NC2=O)c2ccccc21)Nc1ccccc1 | -15
Cc1ccc(S(=O)(=O)/N=C2\C=C(Sc3ncn[nH]3)C(=O)c3ccccc32)cc1 | 64*
O=c1[nH]c(=S)[nH]c2sc3c(c12)CCN(Cc1ccccc1)C3 | 51
Cc1ccsc1/C=C1\SC(=S)N(CC(C)C)C1=O | 7
O=C1NC(=S)N(c2ccccc2)C(=O)/C1=C/c1cc(Br)c(O)c(Br)c1 | 25
COC(=O)CN1C(=O)/C(=C\c2ccc(C)cc2)SC1=S | 13
O=C(Nc1ccccc1C(=O)NCCO)c1ccccc1Cl | -8
SMILES | VHR inh color
O=C1N=C(N2CCCCC2)S/C1=C\c1ccc2c(c1)OCO2 | 7
Cc1cc2nc(-c3cc(NC(=O)Cc4ccccc4)ccc3Cl)oc2cc1C | -39
O=C(Nc1ccc(N2CCCCC2)cc1)c1ccc([N+](=O)[O-])cc1 | 20
Cc1ccc(N=Cc2cccc([N+](=O)[O-])c2)cc1F | -24
Cc1sc(NC(=O)c2ccccc2[N+](=O)[O-])nc1-c1ccccc1 | -8
COc1ccc(C(=O)NCCSc2ccc(C)cc2)cc1OC | -20
Cc1ccccc1NC(=O)CC1CCCCC1 | 39
COC(=O)c1c(NC(=O)c2cncc(Br)c2)sc2c1CCC(C)C2 (stereo unspecified) | -9
O=[N+]([O-])c1cc(-c2nnc(-c3ccc(Br)o3)o2)cc([N+](=O)[O-])c1 | -20
CCC1=NN2C(=N)/C(=C/c3ccc(-c4ccc(C)c(Cl)c4)o3)C(=O)N=C2S1 | 5
O=S(=O)(c1ccccc1)N1CCN(Cc2ccccc2Br)CC1 | 10
CCOc1cc(/C=C2/N=C(c3ccc(NC(C)=O)cc3)OC2=O)ccc1OCc1ccccc1 | 86*
Oc1c(C=Nc2cccc(Br)c2)sc2ccccc12 | -20
O=C(O)CC(Cc1ccccc1)C(=O)O (stereo unspecified) | -4
N#Cc1c(N)sc2c1CCCCCC2 | 18
CC1CCOC(c2cccc([N+](=O)[O-])c2)O1 (stereo unspecified) | -16
Cc1ccc(-c2cc3nc(C)c(C)c(=O)n3[nH]2)cc1 | -10
Cc1ccc(C)n1-c1ccc(SCC(=O)O)cc1 | 91*
CCOc1cc(/C=C2/C(=N)N3N=C(CC)SC3=NC2=O)ccc1OCc1ccc(F)cc1 | 5
Cc1ccc(-c2noc(COc3ccc4ccccc4c3)n2)cc1 | -1
Cc1cccc(NC(=O)C(=O)NCCC(C)C)c1 | -25
COc1ccc(CC(=O)Nc2ccc3c(c2)OCO3)cc1OC | -2
Cc1ccnc(NC(=O)COc2ccc(Cl)c(C)c2)c1 | -6
O=C(O)c1cccc2c1NC(c1ccc([N+](=O)[O-])cc1)C1CC=CC21 (stereo unspecified) | 49
Cc1ccc(/C=C2\SC(=S)N(CCS(=O)(=O)O)C2=O)cc1 | 63*
SMILES | VHR inh color
CCOc1ccccc1NC(=O)c1c(NC(=O)Cc2ccc(OC)cc2)sc2c1CCC(C)C2 (stereo unspecified) | 8
CCOc1ccc(N2C(=O)/C(=C/c3ccco3)C(=O)NC2=S)cc1 | 80*
Cc1ccc(N2CCN(C(=S)c3ccc(-c4cccc([N+](=O)[O-])c4)o3)CC2)cc1 | 91*
CCCC1=NN2C(=N)/C(=C/c3ccc(-c4ccccc4C(=O)OC)o3)C(=O)N=C2S1 | 116*
O=C1S/C(=C\c2ccccc2)C(=O)N1Cc1ccccc1 | -3
COc1ccc(Nc2nc(-c3ccc4ccccc4c3)cs2)cc1 | -23
Cc1ccc(C2Nc3ccc(C(=O)c4ccccc4)cc3NC3=C2C(=O)CC(C)(C)C3)o1 (stereo unspecified) | -5
O=C(c1ccc(F)cc1)N1CCN(Cc2ccc3c(c2)OCO3)CC1 | 0

From PubChem
